From PubChem BioAssay AID651812 (National Center for Advancing Translational Sciences (NCATS), 2012)
The whole screen tested about 2,100 compounds, of which about 650 (31%) were called active. Not shown: some 16% with an inconclusive outcome. Calls come from the whole dose curve; as a rule, active = well fitted inhibition curve with a large enough effect; inconclusive = small, poorly fitted or top-dose-only effect; inactive = flat fitted curve, though single readings scatter. The list shows a part of the results.
Potency is the fitted concentration of half-maximal effect.

Experiment: qHTS for inhibitors of Vif-A3G interactions: Cherry picks; note: nearly all actives have a fitted effect of over 80% in size; for activity, negative = fluorescence increase: % of control where 0% means no effect
Conditions: HeLa A3G-eYFP + Vif (tagged APOBEC3G with the HIV-1 protein that degrades it), 24 h; Potency: eYFP fluorescence increase; series mostly up to 36.9 µM; activity, negative = fluorescence increase: at the top concentration
Description: The recent discovery and characterization of host restriction factors, which provide a potent defense to invading retroviruses, has provided new targets for antiviral drug development. APOBEC3G (A3G) and APOBEC3F (A3F) are potent cytidine deaminases that block HIV-1 replication; HIV-1 expresses the Vif protein, which counteracts A3G and A3F by binding to them and inducing their proteasomal degradation. The Vif-A3G and Vif-A3F interactions provide two potential targets for development of small molecules which can interfere with the ability of Vif to degrade A3G or A3F. […] To identify inhibitors that can interfere with Vif mediated degradation of A3G and A3F, we have developed Hela cell lines that stably express A3G or A3F tagged with eYFP at the C-terminal end (A3G-eYFP or A3F-eYFP, respectively) and Vif. In the absence of an inhibitor, Vif induces degradation of A3G-eYFP and A3F-eYFP, and the cells are not fluorescent. In the presence of an inhibitor, it is expected that Vif will be unable to degrade A3G-eYFP and/or A3F-eYFP, resulting in an increase in yellow fluorescence. In this assay, Vif A3G was screened against the cherry picks ordered from the MLSMR. NIH Chemical Genomics Center [NCGC] NIH Molecular Libraries Probe Centers Network [MLPCN] MLPCN Grant: MH093245 Assay Submitter (PI): Vinay Pathak, National Cancer Institute
A3G-Vif cells were harvested from T225 flask and resuspended in phenol free OPTI-MEM medium with 5% FBS. Then 5 uL of 140,000 cells/mL resuspended cells was dispensed into each well of low base Aurora COC 1,536-well plates (black walled, clear bottom) using a Multidrop Combi dispenser. After overnight culture at 37 deg C with 5% CO2, a total of 23 nL of compounds at 5 selected concentrations from the NPC or positive control (2 mM stock of MG132) in DMSO was transferred to each well of the assay plate using a pintool (Kalypsys, San Diego, CA), and the plates were further incubated at 37 deg C with 5% CO2 for 24 hours. After that, the plates were measured on Acumen Explorer (TTP Lab Tech). The fluorescence was detected by 488 nm/Ex and […].
With `Cc1c2ccncc2c(C)c2c1[nH]c1ccccc12` the Potency was 14.6 µM (active). For `O=Cc1c(C(=O)O)n(Cc2ccc(Cl)cc2)c2ccccc12`, the Potency was 20.6 µM (active). In the case of `O=c1c2ccccc2nc(/C=C/c2ccccc2O)n1-c1ccc(Br)cc1`, the Potency is reported as 20.6 µM (active). With `CCC(C)N1C(=O)/C(=C\c2ccc(N3CCCCCC3)cc2)C(=O)NC1=S` (stereo unspecified) the “activity, negative = fluorescence increase” value was -23.4% [at 46.1 µM] (inactive). In the case of `O=[N+]([O-])c1ccc(N2CCOCC2)c2c1no[n+]2[O-]`, the “activity, negative = fluorescence increase” value is reported as -16.4% (inactive). In the case of `Cc1ccccc1-n1c(/C=C/c2ccc(N(C)C)cc2)nc2ccccc2c1=O`, the Potency is reported as 5.8 µM (active). In the case of `Cc1cccc(-n2c(O)c(/C=C/C=Nc3ccccc3)c(=O)[nH]c2=O)c1`, the Potency is reported as 5.17 µM (active). In the case of `Cc1cc(/C=C2\C(=O)NC(=O)N(c3ccc(Br)cc3)C2=O)c(C)n1C`, the “activity, negative = fluorescence increase” value is reported as -0.904% (inactive). In the case of `O=C1NC(=S)SC1=Cc1ccc(N(CCCl)CCCl)cc1`, the Potency is reported as 15.8 µM (active). For `CN1C(=O)C(=Cc2ccc(N3CCCCC3)o2)C(=O)N(C)C1=S`, the Potency was 7.31 µM (active). With `COC(=O)C1=C(C)N(Cc2ccco2)C(=O)/C1=C\c1ccc(N(C)C)cc1` the Potency was 13 µM (active). In the case of `CC(=O)OC1C2(CC3N4C(=O)C5(CO)SSC4(CC31O)C(=O)N5C)OC(C)C(C)(C)C2=O` (stereo unspecified), the “activity, negative = fluorescence increase” value is reported as -3.88% (inactive). In the case of `C=CCn1c(O)c(C(C)=Nc2ccc(N(CC)CC)cc2)c(=O)[nH]c1=O`, the “activity, negative = fluorescence increase” value is reported as -6.28% (inactive). For `CC/C(=N\NC(=O)c1ccccc1O)c1c(O)n(Cc2ccccc2)c(=O)[nH]c1=O`, the Potency was 20.6 µM (active). With `COc1ccc(-n2cnc3cc(C(=O)N4CCC5(CC4)OCCO5)ccc32)cc1` the “activity, negative = fluorescence increase” value was 3.42% (inactive). With `CN1C(=O)/C(=C/c2ccc(N3CCCCCC3)o2)C(=O)NC1=S` the Potency was 15.8 µM (active). For `CC(=O)O[C@@]12CO[C@@H]1C[C@H](OC1OCC(O)C(O)C1O)[C@@]1(C)C(=O)[C@H](O)C3=C(C)[C@@H](OC(=O)[C@H](O)[C@@H](NC(=O)c4ccccc4)c4ccccc4)C[C@@](O)([C@@H](OC(=O)c4ccccc4)C12)C3(C)C` (stereo partly specified), the “activity, negative = fluorescence increase” value was -10.3% (inactive). For `COc1cc2c(cc1O)[C@@H]1Cc3ccc(OC)c(O)c3CN1CC2`, the “activity, negative = fluorescence increase” value was -7.77% (inactive). With `N#CC1=C(N)Oc2c(c(=O)sc3ccccc23)C1c1cccnc1` (stereo unspecified) the “activity, negative = fluorescence increase” value was -9.63% (inactive). In the case of `C=C1C(=O)OC2C1CCC(C)C1(O)C=CC(=O)C21C` (stereo unspecified), the “activity, negative = fluorescence increase” value is reported as 0.263% (inactive). With `CCN1C(=O)/C(=C/c2ccc(N(CC)CC)cc2OC)C(=O)NC1=S` the “activity, negative = fluorescence increase” value was -8.27% [at 46.1 µM] (inactive). For `CCN(CC)c1ccc(N=Cc2c(O)n(Cc3ccccc3)c(=O)[nH]c2=O)cc1`, the Potency was 7.31 µM (active). In the case of `COCCCn1c(=O)/c(=C\c2ccccc2OC(F)F)s/c1=C(/C#N)C(=O)NCCOC`, the Potency is reported as 20.6 µM (active). In the case of `COc1ccc(-n2c(/C=C/c3ccc(O)c(OC)c3)nc3ccccc3c2=O)cc1`, the Potency is reported as 23.1 µM (active). For `CN1/C(=C\C=C2C(=O)NC(=O)NC2=O)C(C)(C)c2ccccc21`, the Potency was 4.61 µM (active). With `CCN(CC)c1ccc(/C=C2\C(=O)NC(=S)N(c3ccc(OC)cc3OC)C2=O)o1` the Potency was 16.4 µM (active). For `CCN(CC)c1ccc(N=Cc2c(O)n(CCC3=CCCCC3)c(=O)[nH]c2=O)cc1`, the Potency was 3.66 µM (active). In the case of `Cc1cc(C)cc(N2C(=O)NC(=O)/C(=C\C=C\c3ccco3)C2=O)c1`, the “activity, negative = fluorescence increase” value is reported as -22.3% (inactive). For `Cc1cccc(-n2c(/C=C/c3ccc([N+](=O)[O-])o3)nc3ccccc3c2=O)c1`, the Potency was 3.66 µM (active). In the case of `O=c1nc(/C=C/c2ccc(Cl)cc2Cl)cc(C(F)(F)F)[nH]1`, the “activity, negative = fluorescence increase” value is reported as -0.355% (inactive). With `CN(C)c1ccc(/C=C/C=C2/C(=O)NC(=O)N(c3ccccc3)C2=O)cc1` the Potency was 23.1 µM (active). For `CC1=CC(=Cc2sc3ccccc3[n+]2C)C=C(C)O1`, the Potency was 6.51 µM (active). For `CN1CCN(c2ccc(/C=C3\C(=O)NC(=S)N(c4cccc(Br)c4)C3=O)o2)CC1`, the Potency was 18.4 µM (active). With `O=c1c2ccccc2nc(/C=C/c2ccc([N+](=O)[O-])o2)n1-c1ccc(O)cc1` the Potency was 15.8 µM (active). For `Cc1cccc(N2C(=O)NC(=O)/C(=C\C=C\c3ccco3)C2=O)c1`, the “activity, negative = fluorescence increase” value was -12.9% (inactive). In the case of `COCCNC(=O)c1c(NC(=O)c2ccc(Br)o2)n(Cc2ccccc2)c2nc3ccccc3nc12`, the Potency is reported as 20.6 µM (active).
